Where “and” joins values, the source holds several entries; their conditions need not be identical. Equal entries are not always repeated. About 720 (0.36%) of roughly 200,000 compounds were called active. Roughly 8% stayed inconclusive and do not appear here. Calls follow the shape of the dose curve; as a rule, active = well fitted activation curve with a large enough effect; inconclusive = small, poorly fitted or top-dose-only effect, or effect the other way, or another doubt; inactive = flat fitted curve, though single readings scatter. Some of the results follow.
molecular target: Lysosomal alpha-glucosidase (Homo sapiens) (UniProt P10253); experiment: qHTS Assay for Activators of Human alpha-Glucosidase as a Potential Chaperone Treatment of Pompe Disease; conditions: purified enzyme, 4-MU-alpha-glucoside fluorescence, 20 min; series mostly up to 76.9 µM; also: nearly all actives have a fitted effect of over 80% in size
Summary of the method: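 Compounds titrated up to 77 uM against 4 nM enzyme and 400 uM methylumbelliferyl substrate at room temperature, 20 min, pH 5.0. Basic stop, then 4-methylumbelliferone fluorescence (365/440 nm) normalized to no-enzyme and enzyme controls; Hill-equation AC50.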
Potency is read from the fitted curve at half-maximal effect.

Potency, active:
C=CCn1c(-c2cccs2)nc2nc3ccccc3nc21 35.5 µM
O=c1c(-c2nc3ccccc3s2)cccn1Cc1ccc(Cl)c(Cl)c1 28.2 µM
Cc1cccc(-n2c3nc(=O)[nH]c(=O)c-3cc3c(C)nn(-c4ccccc4)c32)c1 20 µM
CCCn1c(-c2cccs2)nc2nc3ccccc3nc21 35.5 µM
O=c1oc2cc(O)ccc2c2c1CCCC2 35.5 µM
COc1ccc(-c2cn3cccnc3n2)cc1 35.5 µM
CC(OC(=O)c1cc2c(ccc3ccccc32)oc1=O)c1nc2ccccc2s1 (stereo not drawn) 28.2 µM
CCOC(=O)c1cccc(-n2c(-c3ccc(OC)cc3)nc3nc4ccccc4nc32)c1 5.01 µM
COc1cc2nc(N3CCN(C(=O)C4COc5ccccc5O4)CC3)nc(N)c2cc1OC (stereo not drawn) 39.8 µM
Cc1[nH]c2ccccc2c1C(O)CN1CCN(c2cccc(C(F)(F)F)c2)CC1 (stereo not drawn) 35.5 µM
COc1ccc(-c2c(C#N)c(N)nc3c2CCc2ccccc2-3)cc1OC 35.5 µM
O=C(O)c1cc2c(ccc3ccccc32)oc1=O 35.5 µM
Cc1cccc(S(=O)(=O)Nc2ccc(-c3nc4ccc(C)cc4s3)cc2)c1 31.6 µM
COc1cc2nc(N3CCN(C(=O)C4CCCO4)CC3)nc(N)c2cc1OC (stereo not drawn) 35.5 µM and 39.8 µM
CCc1cc2c3c(c(=O)oc2cc1O)CCCC3 28.2 µM
COC(=O)c1c(N)n(CCCN2CCOCC2)c2nc3ccccc3nc12 31.6 µM
N=c1oc2cc(O)ccc2cc1C(=O)Nc1ccccn1 35.5 µM
Cc1ccc(-n2c(=O)c(C#N)cc3c(=O)n4cccc(C)c4nc32)cc1 10 µM
N#Cc1c(N)n(CCCN2CCOCC2)c2nc3ccccc3nc12 35.5 µM
CC(=O)c1cc2cc(O)ccc2o1 35.5 µM
O=C(O)c1cc(-c2ccccc2)nc2nc(N3CCCCC3)sc12 28.2 µM
N#Cc1c(N)n(CCNC(=O)c2cccs2)c2nc3ccccc3nc12 35.5 µM
c1ccc(Cn2c(-c3ccco3)nc3nc4ccccc4nc32)cc1 35.5 µM
O=C(NC(=S)N(Cc1ccccc1)Cc1ccccc1)C1CCCCC1 39.8 µM
CCOC(=O)c1c(N)n(CC(C)NC(=O)C2CC2)c2nc3ccccc3nc12 (stereo not drawn) 35.5 µM
CCCCCn1c(N)c(C#N)c2nc3ccccc3nc21 35.5 µM
CCNc1nc(N)c(C(=C(C#N)C#N)c2ccccc2)s1 35.5 µM
O=C(c1cc2c(=O)n3ccccc3nc2s1)N1CCc2ccccc2C1 44.7 µM
COC(=O)C1=CN(C)C=C(C(=O)OC)C1c1ccc(Cl)cc1Cl 25.1 µM
COCCn1c(N)c(C(=O)NCC2CCCO2)c2nc3ccccc3nc21 (stereo not drawn) 35.5 µM
c1coc(-c2nc3nc4ccccc4nc3n2CC2CCCO2)c1 (stereo not drawn) 25.1 µM
CC1CCN(c2oc(-c3cccc4ccccc34)nc2C#N)CC1 25.1 µM
Cc1c(OC(=O)CNC(=O)OC(C)(C)C)ccc2c3c(c(=O)oc12)CCC3 11.2 µM
Cc1c(C)c2cc(Cl)c(O)c(CN3CCCCC3)c2oc1=O 14.1 µM
COc1ccc2cc3cc(C(=O)NC(C)C)oc3nc2c1 28.2 µM
CCOc1cc(C2C3=C(CCCC3=O)N(CCC(=O)O)C3=C2C(=O)CCC3)ccc1OS(=O)(=O)c1ccc(C)cc1 35.5 µM
COC(=O)c1ccc2c(=O)n(CCCCCC(=O)O)c(=O)[nH]c2c1 31.6 µM
CCC(O)CNc1nc(SC)nc2sc3c(c12)CCN(C)C3 (stereo not drawn) 28.2 µM
Cc1c(O)c(CN2CCCC2)cc2c3c(c(=O)oc12)CCC3 39.8 µM
O=Cc1cn(-c2ccccc2)nc1-c1cc2cc(O)ccc2oc1=O 35.5 µM
CC(=O)Nc1ccc(C2=NN(c3ccccc3)C(c3cccs3)C2)cc1 (stereo not drawn) 28.2 µM
COc1cc(C(=O)Nc2sc3c(c2C(=O)NCc2ccco2)CCCC3)cc(OC)c1OC 28.2 µM
COc1ccc(-c2n[nH]c(C(F)(F)F)c2-c2cc3ccccc3o2)c(O)c1 35.5 µM
CC1=CN2C(=NC(=O)CC2(C)C(=O)N(CC(=O)NC2CCCC2)c2ccccc2C)C=C1 (stereo not drawn) 35.5 µM
COC(=O)C1=CN(Cc2cccs2)C=C(C(=O)OC)C1c1cccc(OC)c1OC 25.1 µM
CCOC(=O)c1cc2c(=O)n3ccccc3nc2n(CC2CCCO2)c1=NC(C)=O (stereo not drawn) 35.5 µM
O=C(O)c1cccc(NC(=O)C2C3C=CC(C3)C2C(=O)O)c1 (stereo not drawn) 31.6 µM
COc1cccc(-c2ccc(C#N)c(OC(=O)c3ccc(Cl)cc3)n2)c1 35.5 µM
COC(=O)C1=CNC=C(C(=O)OC)C1c1ccccc1Cl 31.6 µM
CN1c2ccccc2-c2nc3ccccc3n2C1c1ccco1 (stereo not drawn) 39.8 µM
CCOC(=O)c1cc2c(=O)n3ccccc3nc2n(CCCOC)c1=NC(C)=O 35.5 µM
Cc1ccc(-c2cc(-c3ccccc3)c(C#N)c(N)n2)o1 35.5 µM
O=C(O)c1cc2c(s1)-c1ccccc1OC2 31.6 µM
CCCOc1ccccc1C1C(C(=O)OC)=CN(C(C)C)C=C1C(=O)OC 39.8 µM
C/C(=N\NC(=O)CC#N)c1cc2ccc(O)cc2oc1=O 35.5 µM
Cc1cc(=O)oc2cc(NS(=O)(=O)c3ccc(F)cc3)ccc12 35.5 µM
CCc1cc2c(C)cc(=O)oc2cc1OC(=O)C1CCCN1C(=O)OC(C)(C)C (stereo not drawn) 31.6 µM
CCCCN(C(=O)NC(=O)C1=C(N2CCOCC2)/C(=C/c2ccccc2)CC1)S(C)(=O)=O 31.6 µM
Cc1cc(NCCCCO)n2c(nc3ccccc32)c1C#N 35.5 µM
CC1=C(C#N)C(c2cccnc2)C2=C(CCCC2=O)N1 (stereo not drawn) 25.1 µM
CCC(=O)Nc1c(S(=O)(=O)c2ccccc2)c2nc3ccccc3nc2n1Cc1ccccc1 39.8 µM
COCCNc1cc(C)c(C#N)c2nc3ccccc3n12 35.5 µM
Cc1cc(=O)oc2cc(NS(=O)(=O)c3ccccc3)ccc12 35.5 µM
CCSc1ccc(-c2nn(-c3ccccc3)cc2/C=C(/C#N)C(=O)NCCCOC)cc1 35.5 µM
NC(=O)c1cc2ccc(O)cc2oc1=NCc1ccccc1 35.5 µM
CCOC(=O)c1cc2c(=O)n3ccccc3nc2n(CCOC)c1=NC(=O)c1ccncc1 31.6 µM
CCN(CC)Cc1c(O)c(Cl)cc2c3c(c(=O)oc12)CCCC3 35.5 µM
Cc1cc(NCCCO)n2c(nc3ccccc32)c1C#N 35.5 µM
COC(=O)C1=CN(CC2CCCO2)C=C(C(=O)OC)C1c1ccccc1C(F)(F)F (stereo not drawn) 25.1 µM
COCCNc1cc(C)nc2c3c(C)cc(C)nc3nn12 35.5 µM
CCc1cc(=O)oc2c(C)c(O)c(CN3CCCCC3)cc12 35.5 µM
CCCCc1cc(=O)oc2cc(O)ccc12 35.5 µM
CCOP(=O)(OCC)c1nc(/C=C/c2ccccc2)oc1NCc1ccccc1 35.5 µM
Nc1c(C(=O)NCCN2CCOCC2)c2nc3ccccc3nc2n1-c1cccc(F)c1 35.5 µM
Cn1c(C(=O)N2COCC2(C)C)cc2c(=O)n3ccccc3nc21 35.5 µM
N#Cc1cc2c(=O)n3ccccc3nc2n(-c2ccccc2Cl)c1=O 35.5 µM
N#Cc1cc2c(=O)n3ccccc3nc2n(-c2ccc(Cl)cc2)c1=O 35.5 µM
COC(=O)CNC(=O)COC(=O)c1cc(Cl)cc(Cl)c1N 39.8 µM
Cc1ccc(-c2cc(C(=O)O)c3sc(N4CCCCC4)nc3n2)cc1 28.2 µM
CCc1cc(=O)oc2c(CN3CCCC3)c(O)c(Cl)cc12 39.8 µM
Cc1cc(N2CCOCC2)nc2cc(O)ccc12 28.2 µM
CCCCCn1c(-c2ccco2)nc2nc3ccccc3nc21 39.8 µM
CCS(=O)(=O)Nc1ccc(C2=NN(C(C)=O)C(c3cccs3)C2)cc1 (stereo not drawn) 35.5 µM
CCCS(=O)(=O)n1nc(-c2ccc(Br)cc2)cc1N 39.8 µM
CCCn1nc(C(=O)Oc2ccc3c(C)cc(=O)oc3c2)c2ccccc2c1=O 35.5 µM
Cc1ccc2sc(-c3ccc(NC(=O)/C=C\C(=O)O)cc3)nc2c1 39.8 µM
CCOC(=O)C1=C(C)NC2=C(C(=O)CC(C)(C)C2)C1c1cccc(C)n1 (stereo not drawn) 35.5 µM
N#Cc1c(-c2ccco2)cc(-c2ccccn2)nc1N 28.2 µM
CCOC(=O)c1cc2c(=O)n3ccccc3nc2n(CCCOC)c1=NC(=O)c1cccnc1 35.5 µM
CCC(=O)Oc1ccc2c(c1)OC1(OC(C)=O)OC(C)CC1=C2C (stereo not drawn) 5.62 µM
CSCCC(NC(C)=O)C(=O)Oc1ccc2c3c(c(=O)oc2c1)CCCC3 (stereo not drawn) 35.5 µM
CCN1c2ccccc2-c2nc3ccccc3n2C1c1cccs1 (stereo not drawn) 35.5 µM
COc1ccc(/C=C/c2nnc(NC(=O)COc3cccc(C)c3)s2)cc1 31.6 µM

Source: PubChem BioAssay AID2242 (National Center for Advancing Translational Sciences (NCATS), 2010)
